Results on 14 molecules are retold here after PubChem BioAssay.

Assay [1] is described as follows: inhibitors of TNFa-induced NFkB p65 translocation, primary screen, imaging, HUVEC, MLSMR starter and 10KST1 sets (AID 438;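 active means inhibition above 20% together with a positive visual image hit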;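 further: compound added about 3h40 before a 20 min TNFalpha stimulation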;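 on inhibition: signal is the nuclear over cytoplasmic p65 intensity ratio per well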). The note with it: HUVEC TNFa-induced p65 nuclear translocation; cell count: measured here: nuclei count (cytotoxicity indicator), at 2.08 µM; inhibition: at 2 µM, stronger effect = higher value, 0% TNFa-plus-vehicle, 100% no-TNFa wells.
Assay [2] in a line: reduction of polyQ htt aggregates in cells – imaging, exon1htt(103Q)mCFP cells, high-content imaging, primary screen (AID 483;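 active means visual image review flags a hit and inhibition of aggregation exceeds 20%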;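 further: compound exposure lasted 3 days before fixation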;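 on nuclei count: percent of the per-plate median nuclei count of sample wells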). To be noted: exon1htt(103Q)mCFP cell line, aggregate imaging, at 2 µM; inhibition of aggregation: stronger effect = higher value; nuclei count: measured here: cell count, toxicity.
A short description of assay [3]: endothelial E-selectin expression blockers – imaging, HUVEC, immunofluorescence, MLSMR starter and 10KST1 sets, primary screen (AID 487;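 active means visually confirmed hit in the image check and inhibition above 20%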;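 on inhibition: signal is fraction of cell area covered by stained E-selectin grains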;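 on nuclei count: 100% = median nuclei count of all wells on the same plate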). The note with it: HUVEC TNFalpha-induced E-selectin immunofluorescence imaging, at 2 µM; inhibition: stronger effect = higher value; nuclei count: measured here: cell number, toxicity.
The target of assay [4] is Voltage-gated potassium channel subunit beta-2 (Rattus norvegicus) (UniProt P62483). As to the kind of experiment: inhibitors of rat Kvbeta2 reductase activity – biochemical, NADPH fluorescence, primary screen (AID 622;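 active means fluorescence slope higher than the sample average by over 3 SD, cut at about -0.22 in these data, passing the limit was not always enough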;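 further: slope of raw intensity against log time taken from 70 to 1610 s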). The note with it: recombinant KvBeta, 4-cyanobenzaldehyde reduction, at 10 µM, stronger effect = higher value.
Sequence of Voltage-gated potassium channel subunit beta-2 (Rattus norvegicus) (P62483 whole entry, looked up): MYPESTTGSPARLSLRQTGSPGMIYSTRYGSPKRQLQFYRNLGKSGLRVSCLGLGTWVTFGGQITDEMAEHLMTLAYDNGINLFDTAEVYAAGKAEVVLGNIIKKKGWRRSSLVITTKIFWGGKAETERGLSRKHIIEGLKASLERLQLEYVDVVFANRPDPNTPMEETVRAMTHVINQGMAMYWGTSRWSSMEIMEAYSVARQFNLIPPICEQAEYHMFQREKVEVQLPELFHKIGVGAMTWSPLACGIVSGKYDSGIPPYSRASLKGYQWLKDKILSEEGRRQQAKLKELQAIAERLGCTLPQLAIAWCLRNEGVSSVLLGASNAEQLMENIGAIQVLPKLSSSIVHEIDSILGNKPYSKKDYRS
For assay [5] the target is unchanged. As to the kind of experiment: enhancers of rat Kvbeta2 NADPH turnover – biochemical, NADPH fluorescence, primary screen (AID 623;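 active means NADPH fluorescence slope more negative than the mean of all samples by about 3 SD, 99.7% confidence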;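 further: fluorescence intensity change per second fitted from 20 to 320 s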). The note with it: Recombinant KvBeta, NADPH fluorescence decrease slope, 10 min; at 10 µM; stronger effect = lower value.
The target of assay [6] is Alpha-2C adrenergic receptor (Homo sapiens) (UniProt P18825). As to the kind of experiment: compounds altering alpha2C-coupled GIRK flux – cell-based, HEK293 alpha2C/GIRK1/2, thallium flux, primary screen (AID 624).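 Further: slope of fluorescence ratio to pre-addition baseline per second over 15 to 24 s.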 To be noted: thallium flux BTC fluorescence, at 10 µM, actives lie on both sides.
Sequence of Alpha-2C adrenergic receptor (Homo sapiens) (P18825 whole entry, looked up): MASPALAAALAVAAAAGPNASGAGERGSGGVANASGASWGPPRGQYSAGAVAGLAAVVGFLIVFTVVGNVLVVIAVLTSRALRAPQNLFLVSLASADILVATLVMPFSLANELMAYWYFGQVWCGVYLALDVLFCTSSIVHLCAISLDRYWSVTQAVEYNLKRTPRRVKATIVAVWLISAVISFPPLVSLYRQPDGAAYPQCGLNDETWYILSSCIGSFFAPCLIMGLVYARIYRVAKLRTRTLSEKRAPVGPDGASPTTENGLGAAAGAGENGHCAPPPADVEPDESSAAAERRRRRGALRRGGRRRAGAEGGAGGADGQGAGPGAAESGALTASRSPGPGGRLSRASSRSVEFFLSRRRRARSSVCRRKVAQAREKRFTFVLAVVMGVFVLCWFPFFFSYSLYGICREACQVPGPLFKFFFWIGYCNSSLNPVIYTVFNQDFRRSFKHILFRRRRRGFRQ
A short description of assay [7]: blockers of RIG-like receptor reporter activation – cell-based, Sendai virus stimulus, luciferase, 10K MLSCN set, TLR/RLR signaling modifier project, primary screen (AID 602276;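 active means inhibition at or above 50% at 10 µM; inactive means inhibition below 50%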;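 further: firefly luciferase from ISG56 promoter only with Renilla not read in this screen; 0% = Sendai virus plus DMSO and 100% = medium plus DMSO without virus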). To be noted: HEK293 RL24 IRF3 luciferase reporter, at 10 µM, stronger effect = higher value.
Assay [8] is described as follows: TLR3 IRF3 reporter activation blockers – cell-based, poly I:C stimulus, luciferase, 10K MLSCN set, primary screen (AID 602277;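 active means inhibition of the reporter signal at or above 50%; inactive means inhibition below 50%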). The note with it: HEK293-TLR3 RL24 IRF3 luciferase reporter, at 10 µM, stronger effect = higher value.

Molecules are shown by their SMILES. Activity calls are given as the source filed them.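 How the source made its calls, unless noted: active means fluorescence slope after compound addition differing from the mean of all screened samples at 99.7% confidence, in either direction; inactive means the rest.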

Take `CC(C)Cn1c(N)c(C(=O)COC(=O)c2cc(-c3ccco3)nc3ccccc23)c(=O)n(C)c1=O`: the cell count in assay [1] turned out to be 381. For the same molecule, the inhibition was -2.2% (inactive) in assay [1], -133% (inactive) in assay [3], 15.4% (inactive) in assay [7] and -3.29% (inactive) in assay [8]. In addition, the inhibition of aggregation in assay [2] was -4.3% (inactive). The nuclei count in assay [2] was determined as 100%; in assay [3], 110%. In addition, the fluorescence slope in assay [4] was -0.482 (inactive). Moreover, the NADPH fluorescence slope in assay [5] was -1.1e-05 (inactive). In addition, in assay [6], the slope is 0.00566 (inactive).

Regarding `CC(=O)NCC(=O)N(Cc1ccco1)C1(C(=O)NC2CCCCC2)CCCCC1`, in assay [1], the cell count turned out to be 571. Moreover, the inhibition in assay [1] was 5.7% (inactive); in assay [3] it was -9.3% (inactive); in assay [7], 9.16% (inactive); in assay [8] it was 19.2% (inactive). For the same molecule, the inhibition of aggregation in assay [2] is 19.5% (inactive). Besides, the nuclei count is 132% in assay [2] and 128% in assay [3]. Further, the fluorescence slope in assay [4] was -0.538 (inactive). The NADPH fluorescence slope in assay [5] was -4.2e-05 (inactive). Further, the slope in assay [6] is 0.00597 (inactive).

For `N#CC1=C(N)Oc2cc(O)ccc2C1C1CCCCC1` (centres undefined), the cell count in assay [1] came to 527. The inhibition in assay [1] was 0.6% (inactive); in assay [3] it was -33.8% (inactive); in assay [7], 14.1% (inactive); in assay [8] it was 25.6% (inactive). Also, the inhibition of aggregation in assay [2] is 18.3% (inactive). Also, the nuclei count in assay [2] came out at 103%; in assay [3], 85.8%. In addition, the fluorescence slope in assay [4] is -0.443 (inactive). Besides, the NADPH fluorescence slope in assay [5] is 1.3e-05 (inactive). The slope in assay [6] is 0.00336 (inactive).

In the case of `O=C(COc1ccccc1Cl)NCc1ccco1`, the cell count in assay [1] was 310. For the same molecule, the inhibition in assay [1] was -13% (inactive); in assay [3] it was -27.9% (inactive); in assay [7] it was -22.9% (inactive); in assay [8] it was -43.3% (inactive). Also, the inhibition of aggregation in assay [2] was 7.5% (inactive). In addition, the nuclei count stood at 92.3% in assay [2] and 115% in assay [3]. The fluorescence slope in assay [4] is -0.488 (inactive). In addition, the NADPH fluorescence slope in assay [5] is -3e-05 (inactive). Also, the slope in assay [6] is 0.00673 (inactive).

As for `O=C(CCCCn1c(=O)c2ccccc2n(Cc2ccc(Cl)cc2)c1=O)NCc1ccco1`, the cell count in assay [1] was 613. Also, the inhibition was -7.3% (inactive) in assay [1], -95.8% (inactive) in assay [3], 45.2% (inactive) in assay [7] and 33.2% (inactive) in assay [8]. For the same molecule, the inhibition of aggregation in assay [2] was -8.5% (inactive). The nuclei count turned out to be 81.8% in assay [2] and 110% in assay [3]. The fluorescence slope in assay [4] was -0.466 (inactive). Moreover, in assay [5], the NADPH fluorescence slope is -1.3e-05 (inactive). In addition, the slope in assay [6] was 0.00636 (inactive).

`CCOC(=O)C1=C(NC#N)OC(C)=C(C)C1c1ccc(O)cc1` (centres undefined): in assay [1], the cell count amounted to 276. Further, the inhibition in assay [1] was 1% (inactive); in assay [3], 15.8% (inactive); in assay [7] it was 20.5% (inactive); in assay [8], 18.3% (inactive). The inhibition of aggregation in assay [2] is -12.7% (inactive). Besides, the nuclei count in assay [2] stood at 117%; in assay [3], 100%. Further, the fluorescence slope in assay [4] is -0.487 (inactive). Besides, the NADPH fluorescence slope in assay [5] is -1.5e-05 (inactive). For the same molecule, the slope in assay [6] was 0.00651 (inactive).

Regarding `CCCn1cc(SCC(N)=O)c2ccccc21`, the cell count in assay [1] amounted to 743. Further, the inhibition was -8% (inactive) in assay [1], -33.9% (inactive) in assay [3], 13.5% (inactive) in assay [7] and 27.7% (inactive) in assay [8]. Further, the inhibition of aggregation in assay [2] was -1.3% (inactive). The nuclei count in assay [2] amounted to 107%; in assay [3] it was 113%. For the same molecule, the fluorescence slope in assay [4] is -0.382 (inactive). The NADPH fluorescence slope in assay [5] is -6.4e-06 (inactive). Also, the slope in assay [6] was 0.00614 (inactive).

Consider `CC1CCc2nn(CC(=O)N3CCN(C(=O)c4ccco4)CC3)cc2C1` (centres undefined), for which the cell count in assay [1] worked out at 758. Besides, the inhibition is -8.5% (inactive) in assay [1], -41% (inactive) in assay [3], 6.35% (inactive) in assay [7] and 25.7% (inactive) in assay [8]. Moreover, the inhibition of aggregation in assay [2] was -12% (inactive). Also, the nuclei count in assay [2] amounted to 112%; in assay [3] it was 107%. In assay [4], the fluorescence slope is -0.585 (inactive). Moreover, in assay [5], the NADPH fluorescence slope was -5.6e-05 (inactive). For the same molecule, in assay [6], the slope is 0.0063 (inactive).

With `Cc1ccc(S(=O)(=O)C2(C(=O)Nc3nccs3)CC2)cc1`, the cell count in assay [1] came to 584. Further, the inhibition in assay [1] was 6.5% (inactive); in assay [3], -69.3% (inactive); in assay [7] it was 13% (inactive); in assay [8], 32.7% (inactive). Also, the inhibition of aggregation in assay [2] was 0% (inactive). In addition, the figures for the nuclei count in assay [2] and in assay [3] were 95.6% and 103%, respectively. In addition, the fluorescence slope in assay [4] was -0.586 (inactive). The NADPH fluorescence slope in assay [5] was -2.1e-05 (inactive). Also, the slope in assay [6] is 0.00637 (inactive).

Regarding `CC1=C(C(=O)OCc2ccccc2)C(c2ccc(C)o2)C2=C(CCCC2=O)N1` (centres undefined), the cell count in assay [1] is 745. Besides, the inhibition in assay [1] is 1.9% (inactive); in assay [3], 29.9% (inactive); in assay [7], 2.43% (inactive); in assay [8] it was 15.6% (inactive). The inhibition of aggregation in assay [2] is 14.6% (inactive). The values for the nuclei count in assay [2] and in assay [3] were 101% and 97%, respectively. The fluorescence slope in assay [4] is -0.466 (inactive). The NADPH fluorescence slope in assay [5] is -3.8e-05 (inactive). In addition, the slope in assay [6] is 0.00603 (inactive).

As for `O=C(O)CCc1ccc(-c2ccc(Br)cc2)n1CC(=O)O`, in assay [1], the cell count turned out to be 339. In addition, the inhibition was 7.5% (inactive) in assay [1], -65% (inactive) in assay [3], 10.9% (inactive) in assay [7] and 28.5% (inactive) in assay [8]. In addition, the inhibition of aggregation in assay [2] is -4.6% (inactive). Moreover, the nuclei count in assay [2] was determined as 90%; in assay [3] it was 112%. Besides, in assay [4], the fluorescence slope is -0.378 (inactive). For the same molecule, the NADPH fluorescence slope in assay [5] is -5.5e-05 (inactive). Further, in assay [6], the slope was 0.00594 (inactive).

For `CC1=C(C(=O)OC2CCCC2)C(c2ccc(C)o2)C2=C(CC(c3cccs3)CC2=O)N1` (centres undefined), the cell count in assay [1] was found to be 346. The inhibition in assay [1] was 3.5% (inactive); in assay [3], -10.5% (inactive); in assay [7], -5.28% (inactive); in assay [8], 16.8% (inactive). For the same molecule, the inhibition of aggregation in assay [2] was -7.2% (inactive). Also, the nuclei count in assay [2] came to 81.1%; in assay [3], 99%. Also, the fluorescence slope in assay [4] is -0.459 (inactive). Besides, the NADPH fluorescence slope in assay [5] is -5.5e-05 (inactive). Also, the slope in assay [6] was 0.00301 (inactive).

`CC(=O)c1ccc(NC2OC(C)C(O)C(O)C2O)cc1` (centres undefined): in assay [1], the cell count was 329. The inhibition in assay [1] is 4.3% (inactive); in assay [3] it was -90% (inactive); in assay [7], -11.5% (inactive); in assay [8] it was -11.5% (inactive). The inhibition of aggregation in assay [2] was -0.6% (inactive). Besides, the values for the nuclei count in assay [2] and in assay [3] were 93.8% and 103%, respectively. The fluorescence slope in assay [4] is -0.382 (inactive). Also, the NADPH fluorescence slope in assay [5] was -8.6e-06 (inactive). Moreover, the slope in assay [6] is 0.00391 (inactive).

In the case of `CCOC(=O)c1c(C)[nH]c(C)c1C(=O)COc1ccc(NC(=O)c2ccco2)cc1`, in assay [1], the cell count was found to be 426. Besides, the inhibition was -10.7% (inactive) in assay [1], -423% (inactive) in assay [3], 14.6% (inactive) in assay [7] and 20.5% (inactive) in assay [8]. In addition, the inhibition of aggregation in assay [2] was 8.3% (inactive). Further, the nuclei count in assay [2] came out at 102%; in assay [3], 144%. Moreover, the fluorescence slope in assay [4] is -0.646 (inactive). In addition, in assay [5], the NADPH fluorescence slope is 1.7e-05 (inactive). For the same molecule, the slope in assay [6] is 0.00505 (inactive).
